From the supplement of paper PMC6718421 come the findings set out here.

This experiment deals with Caenorhabditis elegans N2 (wild type). In words: animals with crystals or spheres in anterior pharynx; higher = more object (crystal/sphere) accumulation. To be noted: 30 µM; 48 h; genotype: wild type N2; stage: L1 start. Here is the method:
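Synchronized wild-type (N2) C. elegans L1 larvae (50 per well) were incubated in liquid NGM with E. coli HB101 and 30 uM of each wactive for 48 h. Live worms were scored by DIC and polarized-light microscopy for birefringent crystals or non-birefringent spheres in the anterior pharynx. At least 3 biological replicates were run with at least 20 worms each; the value is the mean % of animals carrying objects.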
`CCOc1ccc(/C=C/[N+](=O)[O-])cc1` [wact-385] showed an animals of 0%.
With `Fc1ccc(N2CCN(Cc3cccc(Br)c3)CC2)cc1` [wact-30], the animals came out at 0%.
